Results taken from PubChem BioAssay AID449762 (Southern Research Specialized Biocontainment Screening …, 2010).
Out of some 330,000 compounds screened, about 1,900 (0.58%) were called active. Another 4% or so got no clear call; they are omitted. Not all results are given here. Measured potencies and affinities stand elsewhere. Unmarked numbers belong to inactive results. Rule as the data show it: inconclusive = inhibition above about 70% without an active follow-up result; inactive = below that.

Assay: M. tuberculosis growth inhibition, HTS (AID 449762);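 also: bacterial growth assessed after seven days of incubation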
Details: M. tuberculosis H37Rv growth inhibition, 7H9 media; at 25 µM; stronger effect = higher value

Structure (SMILES)	inhibition [%]
Oc1ccc(/C=N/Nc2cc(N3CCCC3)nc(N3CCCC3)n2)cc1	4.32
COc1ccc(/C=N/Nc2nc(N3CCCC3)nc(N3CCCC3)n2)cc1	-3.33
CCN(CC)C(=O)CSc1nc2[nH]ncc2c(=O)[nH]1	-0.87
COc1cc2[nH]c3ccccc3c2cc1C	-8.31
Cc1ccc(C)c2c1[nH]c1ccccc12	6.73
O=c1oc(CCO)cc2ccc(Br)cc12	9.08
COc1ccccc1NC(=O)c1c[nH]c2ccccc12	0.76
O=C(CCN1C(=O)/C(=C/c2ccccc2Cl)SC1=S)N1CCOCC1	69
CN1CCN(C(=O)CCN2C(=O)/C(=C/c3ccccc3Cl)SC2=S)CC1	49.8
O=C(CCN1C(=O)/C(=C/C=C/c2ccccc2)SC1=S)Nc1ccccn1	-4.47
Cc1ccc(/C=C2\SC(=S)N(CCCC(=O)Nc3ccccn3)C2=O)cc1	0.58
COC(=O)c1ccc(NC(=S)NC(=O)c2cccnc2)cc1	-0.36
COc1ccccc1-n1c(O)c(C=NCCN2CCNCC2)c(=O)[nH]c1=O	-7.53
COC(=O)c1ccc(NC(=O)c2ccc3nccnc3c2)cc1	-7.47
CCN(CC)S(=O)(=O)c1ccc(S(=O)(=O)Nc2c(C)nn(C)c2C)cc1	-5.92
COc1ccc(-c2c(C(F)(F)F)oc3cc(OCC(=O)Nc4ccccc4C(F)(F)F)ccc3c2=O)cc1OC	10.6
CSc1nncc(-c2ccccc2)n1	-0.45
O=C(Cc1ccc(F)cc1)N1CCC(N2CCC(C(=O)N3CCOCC3)CC2)CC1	4.87
CCCCn1nnc(NC(=O)CCC)n1	-12.6
OC(c1ccccc1)C1CN(Cc2ccccc2)CCC1(O)c1ccccc1 (configuration not stated)	2.62
OC1(c2ccccc2)CCN(Cc2ccccc2)C2CCCCC21 (configuration not stated)	-3.63
CN1C(C(=O)NCc2ccc(OC(F)(F)F)cc2)CC2Cn3c(nc4ccccc43)C21 (configuration not stated)	-3.09
CN1C(C(=O)NCc2ccc(OC(F)(F)F)cc2)CC2Cn3c(nc4cc5ccccc5cc43)C21 (configuration not stated)	57.5

Structure (SMILES)	inhibition [%]
Cc1ccc(S(=O)(=O)N[C@H](C(=O)N2CCC(C(=O)N[C@@H](CCC(N)=O)C(=O)O)CC2)C(C)C)cc1	-8.96
CN1CCN2c3ncccc3Cc3ccccc3C2C1 (configuration not stated)	-1.61
CN1CCN2c3ncccc3Cc3ccccc3[C@@H]2C1	8.88
O=C(c1cc(C(=O)N2CCOCC2)c2nc3ccccc3n2c1)c1ccccc1O	1.28
COc1ccc(C(=O)CSc2nnc(CNc3ccc(C)cc3C)o2)cc1	-7.42
COc1ccc(C(=O)CSc2nnc(CNc3ccc(F)cc3)o2)cc1	15.6
C=CCNC(=O)COC(=O)c1ccc(Sc2nncn2C)c([N+](=O)[O-])c1	-2.55
COc1ccc(CC(=O)N(Cc2ccccc2)c2ccc(C)cc2)cc1S(=O)(=O)N1CCOCC1	4.3
CCOC(=O)CCc1cnccc1-c1cccc(OC)c1O	4.79
CCCN1C(=O)N(c2cccc(C)c2)C(C)(O)CC1(C)C (configuration not stated)	0.42
O=C(c1cccc(C(F)(F)F)c1)N1CCN(C2CCCCC2)CC1	6.41
CC[N+](C)(C)CC/C=C1/c2ccccc2Sc2ccc(Cl)cc21	-9.06
CN(C)CC/C=C1/c2ccccc2Sc2ccc(Cl)cc21	39
CN(CCOc1ccc(-c2ccn(S(=O)(=O)c3ccc(Cl)cc3)n2)cc1)c1ccccn1	7.05
Cc1ccc(-c2noc(CCC(=O)N3CCCc4ccccc43)n2)cc1	6.56
CCOC(=O)c1c(NC(=O)COC(=O)Cc2n[nH]c(=O)c3ccccc23)sc(C(=O)NC)c1C	-12.1
O=[N+]([O-])c1cccc(-c2nc(-c3ccccc3)c(-c3cccs3)[nH]2)c1	1.45
O=[N+]([O-])c1cccc(-c2nc(-c3cccs3)c(-c3cccs3)[nH]2)c1	1.58
CC1=NN(c2ccccc2)C(=O)/C1=C/c1ccc[nH]1	1.35
CN(C)c1ccc(C=C2C(=O)OC(C)(C)OC2=O)cc1	2.97
COc1cc2cc(Oc3ccc4ccc(=O)oc4c3)c(=O)oc2cc1O[C@@H]1O[C@H](CO)[C@@H](O)[C@H](O)[C@H]1O	-3.36
CC(C)(C)C1CCC2(CC1)Nc1cccc3cccc(c13)N2	28.8
c1cc2c3c(cccc3c1)NC1(CCCCC1)N2	-8.51

Structure (SMILES)	inhibition [%]
Cc1cc(C(=O)N2CCN(Cc3ccccc3)CC2)on1	4.33
CN1C(=O)N(C)C2(c3ccccc3)Nn3c(s/c(=C/c4ccccc4F)c3=O)=NC12c1ccccc1 (configuration not stated)	1.37
CCCC(C)C(=O)Nc1ccccc1C(=O)OCC (configuration not stated)	-6.12
COc1ccc(C2C(C#N)=C(C)NC3=C2C(=O)CC(C)(C)C3)cc1 (configuration not stated)	2.98
CC1=C(C#N)C(c2cccnc2)C2=C(CC(c3ccc(Cl)cc3)CC2=O)N1 (configuration not stated)	49.6
Cc1ccc(C[n+]2ccccc2)cc1	-0.58
Cc1nc2ccccn2c1P(=Nc1ccccc1)(N(C)C)N(C)C	-7.51
COC(=O)[C@@H]1C[C@@]2(O)[C@@H](O)[C@@H](O)[C@@H](O)C[C@H]2N1Cc1ccc(C(F)(F)F)cc1	-13
CCOC(=O)c1ccc(-c2c(-c3cc(OC)c(OC)c(OC)c3)noc2C)cc1F	8.43
CCOC(=O)c1ccc(-c2c(-c3ccc4c(c3)OCO4)noc2-c2ccsc2)cc1F	7.75
CCCOc1ccc(N2CC(C(=O)Nc3ncccc3C)CC2=O)cc1 (configuration not stated)	25.7
O=C1CCc2cc(S(=O)(=O)NC(Cc3ccccc3)C(=O)NCCC3=CCCCC3)ccc2N1 (configuration not stated)	-6.41
COc1ccccc1Cn1c(=S)[nH]c2cc(C(=O)NCC3CCCO3)ccc2c1=O (configuration not stated)	2.37
CC(=O)Nc1scc(C)c1-c1nc2ccccc2s1	26
CC(=O)N1CCc2c(sc(NC(=O)C3CC3)c2-c2nc3ccccc3s2)C1	15.3
Cc1ccccc1NC(=O)Cn1c(C)nc2ccc(NC(=O)C3CC3)cc2c1=O	2.87
NS(=O)(=O)c1ccc(N2N=C(c3ccccc3)CC2c2ccc(F)cc2)cc1 (configuration not stated)	12.8
NS(=O)(=O)c1ccc(N2N=C(c3ccccc3)CC2c2ccccc2)cc1 (configuration not stated)	16.9
O=C(O)c1ccccc1C(=O)NCCc1c(C(=O)O)[nH]c2ccc(Cl)cc12	7.67
COc1cccc(NC(=O)CSc2nc3ccccc3c(=O)n2CCCC(=O)NCCCN2CCOCC2)c1	-10.7
CCOC(=O)c1ccc(NC(=S)NCCc2ccc(OC)c(OC)c2)cc1	47.4
CCOC(=O)c1ccc(NC(=O)Nc2ccc(F)cc2)cc1	0.77
O=C(O)C1CCN(c2ccc(S(=O)(=O)N3CCOCC3)cc2[N+](=O)[O-])CC1	-9.82

Structure (SMILES)	inhibition [%]
Cn1cnc(C(=O)NC2CCN(C(=O)OC(C)(C)C)CC2)c1C(=O)NC1CCN(C(=O)OC(C)(C)C)CC1	-7.54
CCn1c(N2CCN(C(=O)/C=C/c3ccccc3)CC2)nc2ccccc21	6.08
CC(C)Cn1c(N2CCN(C(=O)c3cccs3)CC2)nc2ccccc21	-9
CSc1nc2ccccc2n1CC(=O)Nc1c(C)n(C)n(-c2ccccc2)c1=O	-4.84
CCOc1ccc(CN2C(=O)c3ccccc3C2C(=O)NC(C)CC)cc1OC (configuration not stated)	2.03
O=C(NCc1ccco1)c1ccc(-c2ccccc2Cl)o1	-1.96
COc1ccc(CCC(=O)OC(C)C(=O)c2ccc(C)cc2)cc1 (configuration not stated)	-2.54
Cc1noc2ncnc(Sc3c(Cl)cccc3Cl)c12	47.8
COc1ccc(Sc2ncnc3onc(C)c23)cc1	3.37
O=C(O)/C=C/C(=O)Nc1ccccc1-c1ccccc1NC(=O)/C=C/C(=O)O	3.08
CCn1nc(C)c(CCC(=O)O)c1C	4.75
Cc1ccc(/C=C/C(=O)OCC(=O)NCCc2ccc(S(N)(=O)=O)cc2)o1	-0.03
COc1ccc(/C=N/Nc2ncnc3scc(-c4ccccc4)c23)cc1OC	-0.49
COc1cccc(/C=N/Nc2ncnc3scc(-c4ccccc4)c23)c1OC	8.3
CC1CCCCN1C(=O)Nc1ccccc1Cl (configuration not stated)	-0.25
O=S(=O)(c1ccc(S(=O)(=O)N2CCN3CCCC3C2)cc1)N1CCCC1 (configuration not stated)	-15.1
CCOC(=O)c1sc(NC(=O)CSc2nc3ccccc3s2)c(C(=O)OCC)c1C	12.6
Cc1c(O)cc2n(c1=O)-c1ccc(Cl)cc1C2(C)C	-11.1
CCc1c(O)cc2n(c1=O)-c1ccc(Cl)cc1C2(C)C	-2.84
Cc1ccsc1C1Nc2ccc3ncccc3c2C2=C1C(=O)CCC2 (configuration not stated)	2.32
O=C(Nc1ccc(Cl)cn1)Nc1ccccc1F	-4.27
COCCn1c(=NC(=O)c2cc(Cl)sc2Cl)sc2cc(S(N)(=O)=O)ccc21	-0.08
C=CCn1c(=NC(=O)c2cc(Cl)sc2Cl)sc2cc(S(N)(=O)=O)ccc21	-3.02
